Test results reported in PubChem BioAssay AID624273 (Broad Institute, 2012).
In all, about 1,000 compounds went through this assay and about 230 (23%) were called active. Another 1% or so got no clear call; they are omitted. The rule behind the calls is not given here. The list shows a part of the results. Entries with a potency or affinity are not part of this list.

target: Long-chain-fatty-acid--AMP ligase FadD28 (Mycobacterium tuberculosis (strain ATCC 25618 / H37Rv)) (UniProt P9WQ59); experiment: inhibitors of FadD28 bisubstrate probe binding, dose response, biochemical, fluorescence polarization, cherry-pick (AID 624273); settings: series mostly up to 50 µM; activity change, negative = inhibition: at the top concentration
Sequence (P9WQ59 whole entry, looked up): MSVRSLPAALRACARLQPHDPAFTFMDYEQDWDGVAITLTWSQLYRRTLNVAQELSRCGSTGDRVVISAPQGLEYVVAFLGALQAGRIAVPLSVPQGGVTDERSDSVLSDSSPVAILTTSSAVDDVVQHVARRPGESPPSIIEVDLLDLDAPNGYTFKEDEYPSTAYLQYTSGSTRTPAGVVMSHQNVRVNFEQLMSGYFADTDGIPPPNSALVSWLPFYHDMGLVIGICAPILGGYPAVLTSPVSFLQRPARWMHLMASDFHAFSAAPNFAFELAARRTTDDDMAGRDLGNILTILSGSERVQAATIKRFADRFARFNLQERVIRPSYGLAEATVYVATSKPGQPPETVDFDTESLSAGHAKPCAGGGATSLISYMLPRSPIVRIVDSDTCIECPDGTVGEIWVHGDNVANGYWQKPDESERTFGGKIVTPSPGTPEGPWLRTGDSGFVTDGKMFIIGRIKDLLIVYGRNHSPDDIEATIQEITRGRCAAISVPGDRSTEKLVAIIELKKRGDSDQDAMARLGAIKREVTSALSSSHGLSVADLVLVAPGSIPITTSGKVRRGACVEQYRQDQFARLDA

Compound	activity change, negative = inhibition
Cc1oc(/C=N/NS(=O)(=O)c2ccccc2)cc1Br	-12.7% (inactive)
Cc1sc(-n2c(C)cc(/C=C3\SC(=S)NC3=O)c2C)c(C#N)c1C	-17.2% (inactive)
O=C1C2ON(c3ccccc3)C(c3ccccn3)C2C(=O)N1c1ccc(Br)cc1 (centres undefined)	-17% (inactive)
Cn1nnnc1NCc1cccc(Cl)c1	-1.85% (inactive)
Cc1nnc(NC(=O)c2sc3nc(-c4cccs4)cc(C(F)(F)F)c3c2N)s1	-3.55% (inactive)
O=C(Cn1cnc2c(oc3nc4c(cc32)CCCC4)c1=O)Nc1cccc(Cl)c1	-19.7% (inactive)
COc1ccccc1NC(=O)CSCC(=O)N1c2ccccc2CCc2ccccc21	3.81% (inactive)
N#Cc1ccccc1NC(=O)c1cc(=O)c2ccccc2o1	-1.27% (inactive)
NC(Cc1ccc(Cl)cc1)c1csc(NC(=O)Nc2ccccc2)n1 (centres undefined)	17.3% (inactive)
Nc1ccc(C(CC(=O)O)n2cccc2)cc1 (centres undefined)	-9.59% (inactive)
Cc1ccc(Cn2nnc3c(=O)[nH]c(C4CCN(S(=O)(=O)Cc5ccccc5)CC4)nc32)cc1	-2.02% (inactive)
COc1cc(/C=C2/C(=O)NN(c3cccc(Cl)c3)C2=O)cc(OC)c1O	-11.7% (inactive)
COc1cc(/C=C2/C(=O)NN(c3ccc(Cl)cc3)C2=O)ccc1OC(=O)c1ccco1	-6.33% (inactive)
Cc1ccc(OCC(=O)NCCS(=O)(=O)N2CCN(c3ccccc3)CC2)cc1	-4.58% (inactive)
Cc1cccc(NC(=O)c2cccc(S(=O)(=O)N3CCc4ccccc4C3)c2)n1	-2.05% (inactive)
CCC(=O)c1ccc(OCC(=O)Nc2cccc(S(=O)(=O)N3CCCCCC3)c2)cc1	-10.1% (inactive)
COc1ccc(S(=O)(=O)N2CCCCC2)cc1NC(=O)CN1CCN(C(C)=O)CC1	-3.48% (inactive)
CCc1cccc(NC(=O)Cn2c(=O)oc3cc(S(=O)(=O)N4CCOCC4)ccc32)c1	-29.4% (inactive)
CN(CC(=O)N1CCc2ccccc21)S(=O)(=O)c1cccc2cccnc12	3.09% (inactive)
Cc1ccc(S(=O)(=O)N(C)C)cc1NC(=O)C(C)[N+]12CCN(CC1)CC2 (centres undefined)	-5.61% (inactive)
CC1CCCN(Cc2c(O)ccc3c(=O)c(-c4nc5ccccc5s4)c(N)oc23)C1 (centres undefined)	-5.96% (inactive)
CN1C(=O)C2C=CC1C1C(=O)N(c3ccccc3)C(=O)C21 (centres undefined)	-6.91% (inactive)

Compound	activity change, negative = inhibition
Cc1ccc(S(=O)(=O)N(C)C)cc1NC(=O)CSc1nnnn1-c1ccc(O)cc1	-14.5% (inactive)
CC1(C)Cc2nc3oc4c(NCc5ccccc5)ncnc4c3cc2CO1	-2.72% (inactive)
CCN=c1scc(C)n1/N=C/c1cc(Br)c(O)c(Br)c1	-4.09% (inactive)
O=C(CSc1ccc(Br)c2cccc(Cl)c12)Nc1ccc(S(=O)(=O)Nc2nccs2)cc1	-15.1% (inactive)
O=C(CSc1ncn[nH]1)Nc1ccc(S(=O)(=O)Nc2ncccn2)cc1	-3.33% (inactive)
COc1ccccc1COC(=O)c1cccc(S(=O)(=O)N2CCCC2)c1	-0.209% (inactive)
COc1ccccc1[C@@H]1C(c2cccc(C)c2)=NN(c2ccccc2)[C@H]1C(=O)N1CCOC1=O	0.248% (inactive)
O=c1cc(CN2CCc3ccccc32)c2ccc(O)cc2o1	-8.7% (inactive)
O=C(O)Cc1ccc2c(c1)N(S(=O)(=O)c1cccs1)CC(C(=O)O)O2 (centres undefined)	-14.2% (inactive)
OCCN1CCN(c2ncnc3c2ncn3[C@H]2CN(Cc3ccncc3)C[C@@H](CO)O2)CC1	-2.24% (inactive)
COc1ccc(CCNC(=O)CN(c2ccc(C)cc2)S(=O)(=O)c2c(C)noc2C)cc1OC	-2.72% (inactive)
Nc1ccc2c(c1)[nH]c(=O)c1cc(N)ccc12	-0.111% (inactive)
CC(=O)Nc1ccc(S(=O)(=O)NC2=C(N3CCN(c4ccc(F)cc4)CC3)C(=O)c3ccccc3C2=O)cc1	-18.6% (inactive)
NS(=O)(=O)c1cccc(NS(=O)(=O)c2ccc(/C=C/C(=O)OCC(=O)c3ccccc3)cc2)c1	-0.888% (inactive)
O=[N+]([O-])c1cc(S(=O)(=O)Nc2cccc(C(F)(F)F)c2)ccc1-n1nnc2ccccc21	-21.8% (inactive)
Cc1cc(NS(=O)(=O)c2ccc(NC(=O)Cc3ccccc3)cc2)nc(C)n1	-4.8% (inactive)
COc1ccccc1NS(=O)(=O)c1cccc(NC(=O)Nc2cccc(Cl)c2)c1	-3.21% (inactive)
O=C1C(Cl)=C(NCCN2CCOCC2)C(=O)c2ccccc21	-8.82% (inactive)
O=C(NN=C1CCCC1)c1cc(Cl)cc(Cl)c1O	-17.8% (inactive)
N#Cc1cc2c(nc1SCc1ccc(Cl)nc1)CCCCC2	-3.38% (inactive)
Cc1ccc2oc(C(=O)N3CCCCCC3)c(C)c2c1	0.038% (inactive)
O=C(CSc1ccccn1)N1CCN(S(=O)(=O)c2ccc(Cl)cc2)CC1	-7.31% (inactive)

Compound	activity change, negative = inhibition
Cc1ccnc(NC(=O)CCC(=O)N(CC(=O)NCC2CCCO2)Cc2ccc(F)cc2)c1 (centres undefined)	-1.94% (inactive)
Cc1cc[n+](CC(=O)c2cc3ccccc3oc2=O)cc1	-3.16% (inactive)
O=C1NC(=O)N(Cc2ccc(F)cc2)C(=O)/C1=C\c1ccoc1	-9.04% (inactive)
COc1ccc(C(=O)N/N=C2\SCC(=O)N2Cc2ccc3c(c2)OCO3)c(OC)c1	-23.6% (inactive)
CCNC(=S)N1CCN(CC(=O)Nc2ccc(Br)cc2)CC1	15% (inactive)
Nc1ccccc1/C=N\N=C/c1ccccc1N	-5.39% (inactive)
COc1ccc(CCNC(=O)CCNC(=O)N2CC(=O)Nc3ccccc32)cc1	-1.19% (inactive)
CN(C)C1(c2nnnn2-c2ccc(Cl)cc2)CCCCC1	-6.34% (inactive)
O=C(c1[nH]c(C(F)(F)F)nc1-c1ccccc1)N1CCN(c2ccccn2)CC1	-6.13% (inactive)
N#Cc1c(C#N)c(-c2ccccc2)n(-c2ccc(C(=O)O)cc2)c1N	-2.68% (inactive)
CC(=O)Nc1ccc(/C=N\NC(=O)CNS(=O)(=O)c2ccc([N+](=O)[O-])cc2)cc1	-16.2% (inactive)
COc1ccc(/C=C/C(=O)N2CC(C)OC(C)C2)cc1OC (centres undefined)	-2.82% (inactive)
COC(=O)CSc1nnc(CNC(=O)c2cc(OC)cc(OC)c2)n1-c1ccc(F)cc1	49.8% (inactive)
O=c1[nH]c(=S)[nH]c2c1C(c1ccc(Br)cc1)c1c([nH]c(=S)[nH]c1=O)O2	-8.68% (inactive)
O=C(OCC(=O)N1CCCC1)c1cccs1	-3.69% (inactive)
O=C1NCCN(C(=O)CCc2nnc(-c3ccsc3)o2)C1c1ccc(F)cc1 (centres undefined)	-10.6% (inactive)
COc1ccc(C2(CNC(=O)c3ccc(OC)c([N+](=O)[O-])c3)CCCCC2)cc1OC	-1.23% (inactive)
O=C(O)CCCN1C(=O)/C(=C/c2ccc(-c3nc4ccccc4s3)o2)SC1=S	-4.59% (inactive)
Cc1ccc(-c2nn(-c3ccccc3)cc2/C=C2\SC(=S)N(CCCCCC(=O)O)C2=O)o1	46.1% (inactive)
CC1(c2ccc(OC(F)F)cc2)NC(=O)N(CC(=O)Nc2ccc3[nH]c(=O)[nH]c3c2)C1=O (centres undefined)	-3.88% (inactive)
